Assay results reported in PubChem BioAssay (Tox21).
Inconclusive results are not listed. Entries that show only a call come without a potency. The source made the active and inactive calls. Unless noted, calls come from the whole dose curve; as a rule, active = well fitted curve in the direction sought with a large enough effect in the repeat runs; inconclusive = weak or mixed curves; inactive = no such curve, though single readings can be large; an effect the other way counts as inactive or inconclusive.

Key:
[1] = qHTS assay to identify small molecule antagonists of the estrogen related receptor (ERR) signaling pathway - cell viability counter screen (AID 1224818);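 note: series mostly up to about 46 µM; viability measured after 17.5 h of compound exposure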
In short: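 After a 6 h pre-incubation, ERR cells were dosed by pin tool with compounds, positive/negative controls or DMSO alone. Following 17.5 h at 37 C and 30 min with CellTiter-Fluor, fluorescence was recorded.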

[2] = qHTS assay to identify small molecule antagonists of the estrogen related receptor (ERR) signaling pathway (AID 1224819;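 note: luminescence from an ERR-driven luciferase reporter measured with One-Glo reagent; series mostly up to about 46 µM; nearly all actives have a fitted effect of over 50% in size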)
In short: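 Luminescence readout (One-Glo, 30 min, RT) of ERR cell line after 18 h compound exposure at 37 C; cells seeded 2,000/well, pre-incubated 6 h, compounds pinned from DMSO stocks.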

[3] = qHTS assay to identify small molecule agonists of the estrogen related receptor (ERR) signaling pathway (AID 1224820)
In short: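 Cells: ERR line from NTP, 2,000/well. Pre-incubation 6 h, 37 C/5% CO2. Compound (DMSO) pin transfer, 18 h 37 C. One-Glo, 30 min RT, luminescence.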

[4] = system: estrogen-related receptor alpha (ERRalpha) with PGC-1alpha coactivator, human; assay: qHTS assay to identify small molecule antagonists of the estrogen related receptor signaling pathway with the pleiotropic PPARgamma coactivator (PGC) (AID 1224821; calls by dose curve; note: nearly all actives have a fitted effect of over 50% in size; note: potency is the fitted concentration of half-maximal effect)
In short: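 Luminescent read-out (One-Glo, 30 min at room temperature) following 18 h treatment of PGC/ERR cells at 37 C with compounds delivered in DMSO. Cells had settled 6 h at 37 C/5% CO2 before dosing.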

[5] = qHTS assay to identify small molecule agonists of the estrogen related receptor signaling pathway with the pleiotropic PPARgamma coactivator (PGC) (AID 1224823)
In short: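 Steps: plate PGC/ERR cells at 2,000 cells/well; incubate 6 h, 37 C/5% CO2; pin-transfer compounds (DMSO); incubate 18 h, 37 C; add One-Glo; 30 min RT; read luminescence.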

[6] = qHTS assay to identify small molecule agonists of the vitamin D receptor (VDR) signaling pathway - cell viability counter screen (AID 743224); note: series mostly up to about 63 µM; nearly all actives have a fitted effect of over 50% in size
In short: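 Plated VDR-bla cells (4 h, 37C) received compound, incubated 16 h, then LiveBLAzer substrate 2 h RT; CellTiter-Glo added afterwards, luminescence read at 30 min.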

[7] = qHTS assay to identify small molecule antagonists of the vitamin D receptor (VDR) signaling pathway - cell viability counter screen (AID 743225); note: nearly all actives have a fitted effect of over 50% in size; note: potency is the fitted concentration of half-maximal effect
In short: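 Compounds were pinned onto VDR-bla HEK 293T cells together with 1-alpha,25-dihydroxyvitamin D3 at 3 nM final. After 16 h at 37C and 5% CO2 plus the reporter readout, cell viability was measured by CellTiter-Glo luminescence (30 min, room temperature).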

[8] = qHTS assay to identify small molecule agonists of the NFkB signaling pathway (AID 1159509; active = well fitted curve in the direction sought with a large enough effect in the signal ratio in the repeat runs, not every such curve was filed as active; the % refers to the signal ratio; note: series mostly up to about 61 µM)
In short: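 ME-180 NFkB-bla, 2,000 cells/well, overnight plating; cpd pinned in DMSO, 5 h 37 C; B/G FRET substrate 1.5 h RT; ex 405, em 460/530 nm.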

[9] = qHTS assay to identify small molecule agonists of the NFkB signaling pathway - cell viability counter screen (AID 1159515; calls by dose curve; note: series mostly up to about 61 µM; nearly all actives have a fitted effect of over 55% in size)
In short: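 Using the same wells as the NFkB reporter read, ME-180 NFkB-bla cells given compounds for 5 hr were assessed for viability via CellTiter-Glo, with luminescence taken after a 30 min room-temperature incubation.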

[10] = qHTS assay to identify small molecule agonists of the endoplasmic reticulum stress response signaling pathway - cell viability counter screen (AID 1159517; calls by dose curve)
In short: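 HeLa cells carrying an ESRE-driven beta-lactamase reporter receive compound for 5 hr at 37 C. Cell viability is then gauged with CellTiter-Glo by luminescence, 30 min at room temperature.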

[11] = qHTS assay to identify small molecule antagonists of the retinoid-related orphan receptor gamma (ROR-gamma) signaling pathway - cell viability counter screen (AID 1159520); note: nearly all actives have a fitted effect of over 50% in size
In short: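 Cytotoxicity was read from cellular ATP (CellTiter-Glo luminescence) after 16 hr at 37 C with 1 uM doxycycline induction. The inducer was added 2 hr after compound transfer to Tet-on ROR gamma CHO cells.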

[12] = molecular target: Nuclear receptor ROR-gamma (Homo sapiens) (UniProt P51449); assay: qHTS assay to identify small molecule antagonists of the retinoid-related orphan receptor gamma (ROR-gamma) signaling pathway (AID 1159521)
In short: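 Test compounds were applied to Tet-on RORγ CHO cells 2 h ahead of doxycycline hyclate (1 uM final). Luciferase reporter activity was quantified by luminescence after 16 h at 37 C and 5% CO2.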

[13] = qHTS assay to identify small molecule agonists of the AP-1 signaling pathway - cell viability counter screen (AID 1159525; calls by dose curve; note: nearly all actives have a fitted effect of over 55% in size)
In short: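 Luminescent ATP readout (Cell Titer Glo, 30 min RT), normalised to DMSO and tetra n-octyl ammonium bromide controls. Cells were ME-180 AP-1-bla in 0.5% dialyzed FBS Opti-MEM, with a 5 h, 37 °C compound exposure.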

[14] = qHTS assay to identify small molecule agonists of the AP-1 signaling pathway (AID 1159526; calls by dose curve)
[15] = molecular target: Retinoic acid receptor RXR-alpha (Homo sapiens) (UniProt P19793); assay: qHTS assay to identify small molecule agonists of the RXR signaling pathway (AID 1159527; calls by dose curve; note: nearly all actives have a fitted effect of over 35% in size)
Retinoic acid receptor RXR-alpha (Homo sapiens), sequence (P19793 whole entry, looked up): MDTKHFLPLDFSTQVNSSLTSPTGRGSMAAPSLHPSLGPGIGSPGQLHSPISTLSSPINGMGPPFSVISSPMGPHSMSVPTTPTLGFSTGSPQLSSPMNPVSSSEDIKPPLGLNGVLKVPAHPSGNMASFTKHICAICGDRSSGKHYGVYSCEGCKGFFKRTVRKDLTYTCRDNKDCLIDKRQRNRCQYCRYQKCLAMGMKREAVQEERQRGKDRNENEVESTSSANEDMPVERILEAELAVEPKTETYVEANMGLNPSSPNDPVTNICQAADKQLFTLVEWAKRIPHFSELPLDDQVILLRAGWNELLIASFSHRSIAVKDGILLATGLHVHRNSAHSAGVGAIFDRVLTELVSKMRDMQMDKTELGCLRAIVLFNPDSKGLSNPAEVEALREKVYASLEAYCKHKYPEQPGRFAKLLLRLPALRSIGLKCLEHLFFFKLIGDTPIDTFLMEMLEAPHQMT
In short: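 Using 9-cis retinoic acid as the reference agonist, chemicals were tested in HEK 293T cells […] for 16 hr; substrate loading lasted 2 hr at room temperature.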

[16] = qHTS assay to identify small molecule agonists of the RXR signaling pathway - cell viability counter screen (AID 1159529)
In short: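 Compounds dissolved in DMSO were pinned onto HEK 293T cells carrying a beta-lactamase reporter under RXR-alpha control and incubated 16 hr. Cytotoxicity was then quantified by CellTiter-Glo luminescence.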

[17] = qHTS assay to identify small molecule antagonists of the retinoid acid receptor (RAR) signaling pathway - cell viability counter screen (AID 1159551); note: nearly all actives have a fitted effect of over 35% in size
In short: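 Retinol-stimulated (1 uM final) C3RL4 cells, compound 6 h, 37 C; readout CellTiter-Glo luminescence (ATP) after 30 min RT incubation.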

[18] = qHTS assay to identify small molecule antagonists of the retinoic acid receptor (RAR) signaling pathway (AID 1159552; note: nearly all actives have a fitted effect of over 50% in size)
In short: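 Test chemicals and DMSO controls were pin-transferred onto C3RL4 cells a day after seeding; retinol (1 uM final) followed at once. Luminescent reporter output was quantified after 6 hr of co-incubation and 30 min with detection reagent.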

[19] = qHTS assay to identify small molecule agonists of the retinoic acid receptor (RAR) signaling pathway (AID 1159553)
In short: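 Reporter readout comes from luciferase under RARE control in C3RL4 cells; compound exposure lasts 6 hr at 37 C in 5% CO2, and luminescence is recorded following a 30 min room-temperature incubation with reagent.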

[20] = qHTS assay to identify small molecule agonists of the endoplasmic reticulum stress response signaling pathway (AID 1159516; active = well fitted activation curve with a large enough effect in the signal ratio in the repeat runs, not every such curve was filed as active; the % refers to the signal ratio)
In short: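 An ESRE-bla HeLa cell assay: compounds were pin-transferred from DMSO onto overnight-plated cells and left 5 hr at 37 C. Substrate was then loaded for 2 hr at room temperature before reading fluorescence at 460 nm and 530 nm.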

**Q.** Which results are given for c1ccc(C2CC2)c(OCC2=NCCN2)c1?
**A.** outcome [1]: inactive; outcome [2]: inactive; outcome [3]: inactive; Potency [4]: inactive; outcome [5]: inactive

**Q.** Which results are given for NC(=O)CI?
**A.** outcome [1]: inactive; outcome [2]: inactive; outcome [3]: inactive; Potency [4]: 11.9 µM (active); outcome [5]: inactive

**Q.** With CCOP(=O)(OCC)Oc1ccc([N+](=O)[O-])cc1 as the compound, how does the Potency [6] read?
**A.** inactive

**Q.** And the Potency [7]?
**A.** inactive

**Q.** What about the outcome [8] of the same compound?
**A.** inactive

**Q.** And the Potency [9]?
**A.** inactive

**Q.** What about the Potency [10] of the same compound?
**A.** inactive

**Q.** What about the Potency [11] of the same compound?
**A.** inactive

**Q.** What about the Potency [12] of the same compound?
**A.** inactive

**Q.** And the Potency [13]?
**A.** inactive

**Q.** And the outcome [14]?
**A.** inactive

**Q.** And the Potency [15]?
**A.** inactive

**Q.** And the Potency [16]?
**A.** inactive

**Q.** And the Potency [17]?
**A.** inactive

**Q.** And the Potency [18]?
**A.** inactive

**Q.** And the Potency [19]?
**A.** inactive

**Q.** What does the source list for Brc1ccccc1?
**A.** Potency [6]: inactive; outcome [8]: inactive; Potency [9]: inactive; outcome [20]: inactive; Potency [11]: inactive; Potency [12]: inactive; Potency [13]: inactive; outcome [14]: inactive; Potency [16]: inactive; Potency [17]: inactive; Potency [18]: inactive; Potency [19]: inactive

**Q.** Which results are given for CC(=O)CCC(C)=O?
**A.** Potency [6]: inactive; Potency [7]: inactive; outcome [8]: inactive; Potency [9]: inactive; outcome [20]: inactive; Potency [11]: inactive; Potency [12]: inactive; Potency [13]: inactive; outcome [14]: inactive; Potency [16]: inactive; Potency [17]: inactive

**Q.** Which results are given for NCCCNCCCN?
**A.** Potency [7]: 49.7 µM (active); outcome [8]: inactive; Potency [9]: inactive; outcome [20]: inactive; Potency [11]: inactive; Potency [13]: inactive; outcome [14]: inactive; Potency [17]: inactive

**Q.** For C[C@H]1CNCCc2ccc(Cl)cc21, which Potency [6] is on record?
**A.** inactive

**Q.** What about the Potency [7] of the same compound?
**A.** inactive

**Q.** And the outcome [8]?
**A.** inactive

**Q.** And the Potency [9]?
**A.** inactive

**Q.** What about the outcome [20] of the same compound?
**A.** inactive

**Q.** What about the Potency [11] of the same compound?
**A.** inactive

**Q.** And the Potency [13]?
**A.** inactive

**Q.** What about the Potency [15] of the same compound?
**A.** inactive

**Q.** And the Potency [16]?
**A.** inactive

**Q.** And the Potency [17]?
**A.** inactive

**Q.** What about the Potency [18] of the same compound?
**A.** inactive

**Q.** And the Potency [19]?
**A.** inactive

**Q.** Which results are given for CCBr?
**A.** Potency [6]: inactive; Potency [7]: inactive; outcome [8]: inactive; Potency [9]: inactive; outcome [20]: inactive; Potency [11]: inactive; Potency [12]: inactive; Potency [13]: inactive; outcome [14]: inactive; Potency [15]: inactive; Potency [16]: inactive; Potency [18]: inactive; Potency [19]: inactive

**Q.** Which Potency [6] does the source give for CNC(C)Cc1ccccc1OC (stereo not drawn) here?
**A.** inactive

**Q.** What about the Potency [7] of the same compound?
**A.** inactive

**Q.** And the outcome [8]?
**A.** inactive

**Q.** What about the Potency [9] of the same compound?
**A.** inactive

**Q.** And the Potency [10]?
**A.** inactive

**Q.** And the Potency [11]?
**A.** inactive

**Q.** What about the Potency [12] of the same compound?
**A.** inactive

**Q.** What about the Potency [13] of the same compound?
**A.** inactive

**Q.** What about the outcome [14] of the same compound?
**A.** inactive

**Q.** What about the Potency [16] of the same compound?
**A.** inactive

**Q.** What about the Potency [17] of the same compound?
**A.** inactive

**Q.** And the Potency [18]?
**A.** inactive

**Q.** And the Potency [19]?
**A.** inactive

**Q.** Which results are given for ClCC(Br)CBr (stereo not drawn)?
**A.** Potency [6]: inactive; Potency [7]: inactive; outcome [8]: inactive; Potency [9]: inactive; outcome [20]: inactive; Potency [11]: inactive; Potency [13]: inactive; outcome [14]: inactive; Potency [15]: inactive; Potency [16]: inactive; Potency [17]: inactive; Potency [18]: inactive; Potency [19]: inactive

**Q.** Which results are given for CCCCCCCCCCOC(=O)c1ccccc1C(=O)OCCCCCCCCCC?
**A.** Potency [6]: inactive; outcome [8]: inactive; Potency [9]: inactive; outcome [20]: inactive; Potency [11]: inactive; Potency [12]: inactive; Potency [13]: inactive; outcome [14]: inactive; Potency [16]: inactive; Potency [17]: inactive

**Q.** Which results are given for CCC(Cl)CCl (stereo not drawn)?
**A.** Potency [6]: inactive; outcome [8]: inactive; Potency [9]: inactive; Potency [10]: inactive; Potency [11]: inactive; Potency [12]: inactive; Potency [13]: inactive; outcome [14]: inactive; Potency [16]: inactive; Potency [17]: inactive; Potency [18]: inactive; Potency [19]: inactive
